Screening data from PubChem BioAssay.
Hits are enriched below; roughly 9% of the tested compounds scored in any of these assays.
Luc counter: blocks Kinase-Glo luciferase, a counter-screen artifact; Q27757; Kinase-Glo luciferase, ATP luminescence, 8 min; Potency, µM (highest dose often 38.3 µM), for inactives: at the top dose activity change, negative = inhibition, actives largely listed as inhibitors; 200,000 compounds, 0.28% hits; AID 1379; active = well fitted curve in the direction sought with a large enough effect; inconclusive = small, poorly fitted or top-dose-only effect, or another doubt; inactive = no such curve, though single readings can be large; an effect the other way counts as inactive or inconclusive; note: nearly all actives have a fitted effect of over 60% in size
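Compounds were added to a substrate mix at pH 7.2 (50 mM imidazole, 10 uM ATP, within the enzyme's linear range), followed by Kinase-Glo detection reagent; luminescence was measured after 8 minutes at ambient temperature.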
LMNA splice mod: changes lamin A minigene splicing in HeLa cells; 200,000 compounds, 0.01% hits; HeLa LMNA splicing GFP/RFP minigene ratio, 48 h; AID 1487; Potency, µM (series often up to 46.1 µM), without a hit: at the top dose ratio change, negative = inhibition, hits mostly inhibitors; active = well fitted inhibition curve with a large enough effect in the signal ratio, with a control signal flat, not every such curve was filed as active; inconclusive = small, poorly fitted or top-dose-only effect, or effect the other way, or a change in a side signal; the % refers to the signal ratio
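S3 HeLa cells stably expressing lamin A-EGFP splicing minigene plus DsRed2, 600 cells/well, 48 h compound exposure at 37C. Laser-scanning cytometry; analysed as GFP (500-530 nm)/RFP (575-640 nm) total intensity ratio; 0.5% DMSO vehicle.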
HPGD block: blocks human HPGD enzyme activity | 150,000 compounds, 4.3% hits | Potency, µM, without a hit: at the top dose activity change, negative = inhibition, actives largely listed as inhibitors | purified HPGD, NADH fluorescence kinetic, PGE2 substrate | P15428 | AID 894
Target sequence (P15428 whole entry, looked up): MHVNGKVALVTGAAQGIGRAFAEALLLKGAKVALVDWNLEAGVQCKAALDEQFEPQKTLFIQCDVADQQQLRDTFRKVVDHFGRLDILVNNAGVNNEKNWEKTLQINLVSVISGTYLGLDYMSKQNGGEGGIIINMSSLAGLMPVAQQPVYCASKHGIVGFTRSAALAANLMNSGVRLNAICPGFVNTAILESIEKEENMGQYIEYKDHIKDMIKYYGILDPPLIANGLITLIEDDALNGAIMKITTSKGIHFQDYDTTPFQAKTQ
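NADH formation kinetics: reaction with 30 uM PGE2 and 1 mM NAD+ (final), 20 nM enzyme, Tris-HCl pH 8 with Tween 20, after 15 min compound preincubation at room temperature. Fluorescence change, last versus first of five reads.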
IMPase Li inh: membrane-permeable IMPase blocker, potentiated with lithium | 210,000 compounds, 0.35% hits | Potency, µM (highest dose often 59.4 µM), for the others: at the top dose activity, negative = IMPase inhibition, hits mostly inhibitors | CHO-M1 cells, IP1 TR-FRET (IP-One), carbachol + lithium; active = well fitted curve in the direction sought with a large enough effect; inconclusive = small, poorly fitted or top-dose-only effect, or another doubt; inactive = no such curve, though single readings can be large; an effect the other way counts as inactive or inconclusive;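 note: IP1 builds up when IMPase is blocked and the TR-FRET signal falls; plate controls were basal vehicle for no effect and high inhibitor control for full effect; nearly all actives have a fitted effect of over 50% in size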
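IP1 accumulation measured by competitive TR-FRET in lysed CHO-M1 cells after 30 min compound exposure at 37C, with a small lithium addition to potentiate weak responses. Hill-equation AC50 from ratio and donor-channel data.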
ALDH1A1 block: inhibitors of human aldehyde dehydrogenase 1A1; 220,000 compounds, 7.3% hits; Potency, µM (series often up to 75.3 µM), inactives show top-dose activity, negative = inhibition, usual class: inhibitors; Purified ALDH1A1, NADH fluorescence, propionaldehyde substrate;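 note: plate controls were no enzyme wells and a reference inhibitor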
Target sequence (P00352 whole entry, looked up): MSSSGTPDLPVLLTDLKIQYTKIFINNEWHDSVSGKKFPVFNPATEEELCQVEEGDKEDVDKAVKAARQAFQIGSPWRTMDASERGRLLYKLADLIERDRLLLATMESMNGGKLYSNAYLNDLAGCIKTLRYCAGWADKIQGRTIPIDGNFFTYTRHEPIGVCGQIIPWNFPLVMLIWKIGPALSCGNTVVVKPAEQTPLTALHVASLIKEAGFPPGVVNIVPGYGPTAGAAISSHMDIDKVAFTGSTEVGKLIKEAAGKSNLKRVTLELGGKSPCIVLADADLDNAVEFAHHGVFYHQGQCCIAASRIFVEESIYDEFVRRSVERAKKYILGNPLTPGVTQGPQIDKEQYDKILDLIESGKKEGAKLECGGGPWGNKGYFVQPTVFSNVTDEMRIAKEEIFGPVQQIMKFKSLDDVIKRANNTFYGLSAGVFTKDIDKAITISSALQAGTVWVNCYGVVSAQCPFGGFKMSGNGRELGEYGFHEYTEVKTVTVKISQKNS
An asterisk follows results filed as active; u = inconclusive; x = not tested or not shown; [ ] = another dose, or the depositor's remark. Unless noted, calls come from the whole dose curve; as a rule, active = well fitted inhibition curve with a large enough effect (not every such curve was filed as active); inconclusive = small, poorly fitted or top-dose-only effect, or another doubt; inactive = no such curve, though single readings can be large or run the other way. Unless noted, % is set by controls: 0 for no effect and ±100 for the full control effect; potency is the fitted concentration of half-maximal effect.

SMILES	Luc counter	LMNA splice mod	HPGD block	IMPase Li inh	ALDH1A1 block
CN(C)c1nc(OCCNC(=O)Nc2ccccc2)nc(N2CCOCC2)n1	2.1%	-14.3%	-4.0%	18.8%[38.3 µM]	1.9%
CCOCC(=O)N1CCN(c2ccc([N+](=O)[O-])cc2)CC1	x	-10.1%	x	x	22.4µM*
COc1cccc(C(=O)Nc2cc(-c3cn4cccnc4n3)ccc2C)c1	1.2%	u	x	-5.5%	u
Cc1onc(-c2ccccc2Cl)c1C(=O)NC(=S)Nc1ccccc1F	1.1%	x	x	-0.9%	3.16µM*
C=CCNC(=O)COC(=O)c1cc(S(=O)(=O)N2CCCCC2)ccc1Cl	0.3%	5.8%[46 µM]	x	0.7%	7.0%
O=C(NCCSC1CCCCC1)c1ccccc1	-1.8%	x	x	-2.1%	u
CCOCCCNC(=O)/C(C#N)=C/c1cc(C)c(O)c(C)c1	2.4%	u	x	7.6%	10µM*
CCC(Sc1nnc(C)s1)C(=O)Nc1nccs1 (stereo not drawn)	13.1%	14.4%	-17.6%	u	u
CC(C(=O)Nc1ccccc1-c1ccccc1)N(C)Cc1nc2ccccc2c(=O)[nH]1 (stereo not drawn)	1.3%	-26.4%[46 µM]	x	2.9%	1.1%
Cc1cc(N2CCCC2)c(C)cc1C=O	-4.0%	-0.6%	-6.9%	20.4%[38.3 µM]	14.1µM*
COc1ccc(-c2cc3c(nn2)-c2ccccc2C3=O)cc1	5.01µM*	9.3%[46 µM]	x	7.2%	5.8%
CCC(c1nnnn1Cc1cccs1)N1CCN(C(=O)c2ccco2)CC1 (stereo not drawn)	-2.1%	-6.8%[46 µM]	x	11.1%	u
CC1CN(c2ccc([N+](=O)[O-])cc2C#N)CC(C)O1 (stereo not drawn)	-0.9%	x	x	-2.4%	14.1µM*
COc1cc(/C=C2\S/C(=N/S(=O)(=O)c3ccc(C)cc3)NC2=O)c([N+](=O)[O-])cc1OC	1.5%	-0.9%	7.08µM*	0.7%	u
O=C(O)CCC/C=C\CC1C2CCC(O2)C1CNNC(=O)Nc1ccccc1 (stereo not drawn)	2.2%	x	-9.1%	-0.7%	-5.4%
Cc1cc(C2=NNC(=Nc3ccccc3)SC2)c(C)n1C	-4.3%	x	x	0.4%	u
CC1=C(C(=O)Nc2cccnc2)C(c2ccncc2)n2nnnc2N1 (stereo not drawn)	0.7%	13.6%	-11.8%	8.4%[38.3 µM]	-4.7%
O=C(/C=C/c1ccco1)OCc1nnc(-c2ccccc2)o1	0.3%	15.5%[46 µM]	x	-1.6%	u
Cc1cc(=O)[nH]c(N=N/C(=N/Nc2ccccc2C)c2ccccc2)n1	u	-3.6%	-19.5%	32.6%[38.3 µM]	u
O=C(NNc1ncc(C(F)(F)F)cc1Cl)c1c(Cl)cccc1Cl	3.3%	u	-3.6%	-22.2%[38.3 µM]	2.6%
COc1ccccc1/C=C/C(=O)NC(=S)Nc1ccc(S(=O)(=O)N(C)c2ccccc2)cc1	-3.9%	-0.5%	-21.9%	-24.1%[38.3 µM]	28.2µM*
CC(=O)c1ccc(S(=O)(=O)N2CCN(c3ccccc3F)CC2)cc1	-0.4%	20.4%[46 µM]	x	11.8%	u
Cc1cc(C(=O)COC(=O)c2n[nH]c3ccccc23)c(C)n1CC1CCCO1 (stereo not drawn)	u	u	28.2µM*	-14.3%[38.3 µM]	-0.9%
N/C(=N\c1nc(CSc2nnnn2-c2ccccc2)cc(=O)[nH]1)Nc1ccccc1	6.6%	u	x	2.1%	5.01µM*
Nc1ccc(-c2nc3ccccc3[nH]2)cc1	u	-10.1%	u	1.7%[38.3 µM]	u
SMILES	Luc counter	LMNA splice mod	HPGD block	IMPase Li inh	ALDH1A1 block
COC(=O)C1CCCCN1C(=O)CCc1nnc(CCc2c[nH]c3ccccc23)o1 (stereo not drawn)	2.0%	u	x	16.1%	22.4µM*
Nc1c(C(=O)N2CCOCC2)sc2nc3c(cc12)CCC3	11.2µM*	19.4%[46 µM]	x	2.9%	5.8%
CCOc1cccc(OCCCCN2CCOCC2)c1	-5.3%	12.9%	2.2%	9.2%[38.3 µM]	u
CCN(CC)c1ccc(NC(=O)c2ccc(=O)[nH]c2)cc1S(=O)(=O)Nc1ccccc1OC	-1.2%	-12.8%[46 µM]	x	14.4%	3.98µM*
O=C(CO/N=C/c1ccccc1O)N1CCc2ccccc21	0.6%	-3.5%	-7.8%	-0.5%	10µM*
CCOC(=O)C1(C)NC(c2cccs2)C2C(=O)N(c3ccccc3)C(=O)C21 (stereo not drawn)	10.7%	15.0%[46 µM]	x	-8.5%	4.8%
O=C(O)c1cc(=O)[nH]c(=O)[nH]1	x	u	-5.5%	-6.5%	u
CC1CCN(c2c(NCC3CCC(C(=O)N4CCCC(C)C4)CC3)c(=O)c2=O)CC1 (stereo not drawn)	-2.9%	-3.7%	0.631µM*	0.0%[38.3 µM]	7.1%
CCc1ccc2[nH]c(=O)c(CN(Cc3ccccc3OC)Cc3nnnn3Cc3ccco3)cc2c1	-0.2%	u	-14.9%	36.8%[38.3 µM]	25.1µM*
COc1ccc(-c2cc(-c3cccs3)c(C#N)c(SCC(=O)NCc3ccccc3OC)n2)cc1	1.9%	0.4%[0.0737 µM]	u	u	u
CCn1c(Cc2ccccc2)nnc1SCC(=O)Nc1ccccc1N1CCOCC1	-3.0%	u	1.0%	11.4%	8.91µM*
CCCC(=O)c1cc(O)c(O)cc1O	x	x	6.31µM*	25.3%	u
COc1ccc(NC(=S)N2CCN(C(=O)c3ccccc3)CC2)cc1	3.5%	-13.2%[46 µM]	x	3.0%	u
Cc1ccc(-n2cc(CNC(C)c3cnn(C)c3C)c(-c3ccc(F)cc3)n2)cc1 (stereo not drawn)	x	x	x	0.9%	1.3%
CN(Cc1cnn(C)c1)C(=O)c1cc2ccccc2oc1=O	-2.8%	-17.3%	-22.0%	6.5%[38.3 µM]	-0.2%
COc1ccc(S(=O)(=O)Nc2nnc(CC(C)(C)C)s2)cc1	-0.6%	27.1%[46 µM]	x	4.5%	11.2µM*
Cc1ccc(Sc2ccc(C(=O)N(C)C)cc2[N+](=O)[O-])cc1	3.5%	u	x	14.2%	u
CCOC(=O)c1ccc(N2C(=O)CC(Sc3nnc(C)s3)C2=O)cc1 (stereo not drawn)	-3.0%	7.9%	28.2µM*	-15.2%[38.3 µM]	1µM*
Cc1cc(C)n(-c2ccc(C(=O)OCC(=O)c3ccc(Br)s3)cc2)n1	-3.9%	2.5%	-11.5%	u	22.4µM*
CCCn1nc(C(=O)NCc2ccccn2)c2ccccc2c1=O	-3.7%	7.0%	-3.6%	18.5%[38.3 µM]	10µM*
O=C(NC(=S)Nc1ccccc1O)c1ccc(Cl)cc1Cl	-0.5%	-17.3%[46 µM]	x	3.7%	u
CCC(C)Nc1nnnc2c1sc1nc3c(cc12)COC(C)(C)C3 (stereo not drawn)	1.8%	u	x	13.1%	10µM*
